HTR5A ag = HTR5A agonists in luminescence cell assay, primary screen, counter-screen for OPRM1-OPRD1 heterodimer agonist project, full-deck HTS | 5-hydroxytryptamine receptor 5A (Homo sapiens), P47898 | cell-based | activation, % at 9.3 µM | 340,000 compounds, 0.61% hits | AID 504692, 2011; in the data active = activation mostly above about 9.5%, no sharp cut-off; inactive = mostly below about 7.6%;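 also: 0% = cells with vehicle only and 100% = reference agonist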
MOR-DOR ag-1 = agonists of OPRM1-OPRD1 heterodimerization, primary screen, cell-based, luminescence. Mu-type opioid receptor (Homo sapiens) + Delta-type opioid receptor (Homo sapiens), …. cells. activation, % at 9.3 µM. 340,000 compounds, 0.3% hits. AID 504326, 2011;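 also: 0% = vehicle-treated cells and 100% = reference agonist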
Target sequence (P35372 whole entry, looked up): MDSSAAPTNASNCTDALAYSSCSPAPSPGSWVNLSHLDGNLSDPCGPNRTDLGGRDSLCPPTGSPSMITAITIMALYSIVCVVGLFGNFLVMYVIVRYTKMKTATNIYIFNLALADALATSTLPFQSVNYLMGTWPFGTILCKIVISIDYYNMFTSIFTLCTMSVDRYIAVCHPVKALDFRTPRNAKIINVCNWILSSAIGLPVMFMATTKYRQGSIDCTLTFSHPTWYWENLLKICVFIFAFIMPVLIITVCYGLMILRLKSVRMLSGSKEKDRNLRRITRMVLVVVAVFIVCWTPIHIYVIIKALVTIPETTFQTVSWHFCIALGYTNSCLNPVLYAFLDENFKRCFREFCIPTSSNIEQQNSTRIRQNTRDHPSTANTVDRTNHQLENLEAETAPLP
Target sequence (P41143 whole entry, looked up): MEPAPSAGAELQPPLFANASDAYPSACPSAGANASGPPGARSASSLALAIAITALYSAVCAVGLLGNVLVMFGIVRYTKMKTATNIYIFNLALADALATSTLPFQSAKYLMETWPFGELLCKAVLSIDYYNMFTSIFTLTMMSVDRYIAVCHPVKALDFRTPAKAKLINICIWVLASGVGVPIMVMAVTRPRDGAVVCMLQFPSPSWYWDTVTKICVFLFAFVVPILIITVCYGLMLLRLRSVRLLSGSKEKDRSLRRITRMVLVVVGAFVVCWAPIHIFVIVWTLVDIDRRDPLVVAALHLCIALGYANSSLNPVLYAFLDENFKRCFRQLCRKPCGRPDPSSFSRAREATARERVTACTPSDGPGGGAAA
V-ATPase pHluor = regulators of yeast V-ATPase proton pumping, primary screen, pHLuorin cytosolic pH fluorescence; response, % at 10 µM; S. cerevisiae; AID 504577, 2011; 350,000 compounds, 0.37% hits; in the data active = response mostly above about 7.3%, no sharp cut-off; inactive = mostly below about 5.4%; also: actives read high
beta cell repl = inducers of MIN6 beta-cell proliferation, primary screen, ATP luminescence, uHTS; MIN6 cells proliferation, ATPlite luminescence, 48 h; cells starved in 0.2% serum; 100% = growth in 10% serum; proliferation, % at 10 µM; 330,000 compounds, 0.29% hits;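 active = compounds whose signal lies at least 3.5 SD above the mean of all wells on their plate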;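 also: 0% = DMSO-treated cells in low-serum medium and 100% = 10% serum control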
OPRM1-OPRD1 inv = inverse agonists of MOR-DOR heterodimerization, primary screen, cell-based, luminescence | cell-based MOR-DOR heterodimer luminescence, inverse agonism | AID 504357, 2011 | inhibition, % at 9.3 µM | Mu-type opioid receptor (Homo sapiens) + Delta-type opioid receptor (Homo sapiens), … | 340,000 compounds, 0.21% hits; in the data active = inhibition above about 22%, passing the limit was not always enough;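 also: 0% = cells with DMSO and 100% = wells without cells with DMSO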
HTR5A inv ctr = HTR5A inverse agonists in luminescence cell assay, primary screen, counter-screen for OPRM1-OPRD1 heterodimer inverse agonist project, full-deck HTS; inhibition, % at 9.3 µM; 340,000 compounds, 0.083% hits; AID 504634, 2011; HTR5A cell line, inverse agonism; 5-hydroxytryptamine receptor 5A (Homo sapiens), P47898; in the data active = inhibition mostly above about 23%, no sharp cut-off; inactive = mostly below about 18%;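 also: 0% = cells with DMSO and 100% = no-cell wells with DMSO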
MOR-DOR ag-2 = OPRM1-OPRD1 heterodimerization promoters, counter-screen for HTR5A agonist project, cell-based, luminescence. activation, % at 9.3 µM. 800 compounds, 13% hits. shares compounds with HTR5A ag. U2OS counter-screen cells, complementation luminescence, 3 h
HTR5A ag confirm = HTR5A agonists, retest of hits, confirmation, cell-based, luminescence; HTR5A agonist cell assay; AID 504915, 2011; 800 compounds, 17% hits; activation, % at 9.3 µM; shares compounds with HTR5A ag; in the data active = activation above about 17%;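 also: 0% = cells with vehicle only and 100% = full reference agonist response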
* marks the source's active call; other numbers are inactive results; x = no result given. An excerpt weighted towards active compounds, which were near 1.7% of everything screened. Rule as the data show it, unless noted: active = activation above about 18%; inactive = the rest.

SMILES | HTR5A ag | MOR-DOR ag-1 | V-ATPase pHluor | beta cell repl | OPRM1-OPRD1 inv | HTR5A inv ctr | MOR-DOR ag-2 | HTR5A ag confirm
Cc1oc(-c2ccccc2)cc1C(=O)Nc1cccc(/C=C\C(=O)O)c1 | -0.3 | -0.2 | -0.8 | -0.9 | 1.1 | -14.9 | x | x
Cc1ccc(S(=O)(=O)N2CCCOC2CNC(=O)C(=O)NCCc2c[nH]c3ccccc23)cc1 (stereo not drawn) | 30.3* | 2.3 | -2.6 | -0.2 | -11.9 | -90.6 | 2.8 | 26.0*
CN(C)CC(C)(C)CN=Cc1c(O)[nH]c2ccccc12 | 8.1 | 0.9 | 1.1 | -3.7 | -4.7 | -21.2 | x | x
Cc1ccc2c(c1)c1nnc(SCC(=O)Nc3cccc(Cl)c3C)nc1n2CC(=O)O | 0.9 | -0.1 | -0.6 | -1.8 | 0.3 | -0.9 | x | x
O=C(COc1ccc2c3c(c(=O)oc2c1)CCC3)NCCCN1CCCC1=O | -2.3 | -2.4 | 0.1 | 2.8 | 12.0 | 10.9 | x | x
CSc1ncccc1C(=O)OC(C)C(=O)Nc1cccc(S(=O)(=O)N2CCOCC2)c1 (stereo not drawn) | -1.6 | 0.2 | 1.5 | 2.3 | -1.1 | 6.3 | x | x
CC(C)(C)NC(=O)NC(=O)COC(=O)COc1ccc2c(c1)CCC2 | 20.4* | 6.2 | -1.8 | -0.8 | -36.2 | -53.6 | 9.5 | 3.8
COc1ccc(CCNC(=O)CNS(=O)(=O)c2cccs2)cc1OC | 1.1 | -0.5 | 3.6 | -3.7 | 3.0 | -11.0 | x | x
O=C(Cc1ccc(Cl)cc1)Nc1cccnc1Cl | x | x | 1.2 | x | x | x | x | x
O=C(COC(=O)/C=C/c1ccco1)Nc1ccccc1 | -2.5 | -2.1 | 1.9 | -4.3 | 10.3 | 6.9 | x | x
COc1ccc(C2(c3ccc(OC)cc3)NC(=O)NC2=O)cc1 | 3.8 | -0.5 | 0.5 | 0.0 | 2.8 | -9.2 | x | x
Cc1nc(-c2ccc(C#N)cc2)cs1 | 15.1* | 0.7 | 2.6 | -1.1 | -3.6 | -13.0 | 13.5 | 3.7
O=c1nc(-c2ccccc2)n(-c2ccccc2)[nH]1 | -0.5 | -0.4 | -1.2 | 0.0 | 2.0 | 10.7 | x | x
O=C(Cn1cnc2c(nnn2-c2ccccc2)c1=O)N1CCOCC1 | 27.7* | -1.7 | -0.2 | -2.8 | 10.2 | -155.8 | 6.4 | 8.1
CCOc1ccc(NC(=O)Nc2nc(SCC)ns2)cc1 | 18.4* | 15.0 | 8.6 | -5.6 | -76.8 | 24.1 | 2.4 | 4.9
COc1cc2c(cc1NC(=O)COC(=O)C(CCSC)NC(=O)c1ccccc1Cl)oc1ccccc12 (stereo not drawn) | 8.3 | -1.8 | -1.7 | 0.0 | 11.0 | -22.1 | x | x
NS(=O)(=O)c1ccc(CCNC(=O)CNC(=O)c2ccccc2F)cc1 | 1.4 | -0.1 | -1.6 | 1.2 | 0.7 | -3.9 | x | x
CCOC(=O)C1C(=O)CC(C)(O)C(C(=O)OCC)C1c1ccc(F)cc1 (stereo not drawn) | -2.3 | -1.0 | 0.3 | -0.3 | 6.2 | 6.0 | x | x
Cc1ccc2c(c1)Oc1ccc(NC(=O)CCl)cc1C(=O)N2 | 15.5* | -2.9 | 3.6 | -5.9 | 14.4 | -18.1 | 2.4 | 4.2
COc1ccc(CSCC(=O)N/N=C/c2ccccc2OCc2ccccc2)cc1 | 21.9* | 0.8 | -0.4 | -0.8 | -4.7 | -57.5 | 0.9 | 1.4
O=C(NCCCNC(=O)c1ccccn1)c1ccc(Cl)cc1 | 18.2* | 0.4 | 0.7 | 4.5 | -2.4 | -51.7 | 0.4 | 4.4
COc1ccc(NC(=O)NCCN2CCN(c3cccc(Cl)c3)CC2)cc1 | 19.2* | 2.8 | 1.1 | -2.7 | -16.6 | -58.5 | 14.8 | 23.2*
CCCCCCCCCC[n+]1cccc2c3ccccc3ccc21 | 21.6* | -0.4 | 0.2 | x | 2.1 | 4.7 | 3.8 | 5.5
Cc1cc(C(C)(C)C)c(O)c(C)c1CC1=NCCN1 | 84.1* | -1.1 | -1.6 | -6.7 | 5.8 | -232.0 | 0.3 | 85.6*
COc1ccc(NS(=O)(=O)c2cccc(C(=O)N3CCN(Cc4cc(OC)ccc4OC)CC3)c2)cc1 | 14.6* | 0.3 | -1.0 | -2.5 | -1.7 | -15.6 | 135.3* | -4.8
SMILES | HTR5A ag | MOR-DOR ag-1 | V-ATPase pHluor | beta cell repl | OPRM1-OPRD1 inv | HTR5A inv ctr | MOR-DOR ag-2 | HTR5A ag confirm
O=C(NCc1ccc(F)cc1)Nc1ccccc1 | 4.4 | -3.0 | -0.1 | 1.1 | 15.4 | 14.6 | x | x
NC(=O)c1cc([N+](=O)[O-])ccc1NCC1CCCCC1 | 16.1* | 4.9 | -3.0 | 7.2 | -26.8 | -41.0 | 15.8 | 6.6
CN(C)S(=O)(=O)c1ccc(NC(=O)CN2CCCc3ccccc32)cc1 | -1.6 | -2.7 | -1.9 | -3.3 | 12.7 | 4.6 | x | x
COc1ccccc1OCC(=O)Nc1cc2c(cc1C(=O)O)OCCCO2 | 1.6 | -0.7 | 3.6 | 5.0 | 5.0 | -14.1 | x | x
O=C(NN1C(=O)c2ccccc2C1=O)C1CC2CCC1C2 (stereo not drawn) | 14.4* | 0.9 | -3.3 | -2.6 | -4.4 | -18.7 | -0.3 | -0.9
CC(C)(C)c1ccc(OCC(=O)N2CCN(c3ccccn3)CC2)cc1 | 15.1* | -0.1 | -2.3 | -3.8 | 0.5 | -37.0 | 17.6 | 17.4*
Cc1sc(NC(=S)Nc2ccc(F)cc2)c(C(N)=O)c1C | -4.6 | -0.7 | 4.4 | x | 4.3 | 11.8 | x | x
Cc1cc(C)nc(/N=C(\N)Nc2ccc(S(=O)(=O)Nc3nccc(C)n3)cc2)n1 | 1.8 | -4.6 | -3.0 | 0.7 | 21.8 | -1.2 | x | x
COc1ccc(CCNC(=O)C2CCN(S(=O)(=O)c3ccc4nc5c(c(C(=O)O)c4c3)CCCC5)CC2)cc1OC | 2.9 | -0.4 | 1.6 | -0.6 | 2.2 | -7.9 | x | x
COc1ccc2[nH]c(C)c(CCNC(=S)Nc3cc(C)cc(C)c3)c2c1 | 19.9* | 0.3 | 1.7 | -6.2 | -1.6 | -55.8 | 2.8 | -2.5
CCOC(=O)c1c(C)[nH]c(O)c1C=Nc1ccc(C(F)(F)F)cc1 | -1.9 | 12.5 | 0.1 | -3.4 | -65.4 | -50.4 | x | x
O=C(COc1ccc(Cl)cc1Cl)NNC(=S)Nc1ccc(F)cc1 | -1.7 | -0.7 | 1.1 | -4.4 | 3.7 | -17.1 | x | x
O=C(O)c1ccc2c(c1)N(Cc1ccccc1F)C(=O)c1ccccc1S2=O (stereo not drawn) | 16.4* | -1.7 | -3.4 | -0.7 | 9.1 | -45.2 | -0.1 | -1.6
N/C(Cc1ccc([N+](=O)[O-])cc1)=N\OC(=O)c1ccc([N+](=O)[O-])cc1 | 20.5* | 1.9 | -2.6 | -3.5 | -9.4 | -49.8 | 3.5 | 0.6
COc1ccc2[nH]c3c(c2c1)CCNC3C1CC=C(C)CC1 (stereo not drawn) | 33.6* | 1.3 | 1.3 | -5.0 | -6.6 | -51.4 | 5.0 | 51.3*

From PubChem BioAssay
